HT1080-NT tox = qHTS for induction of synthetic lethality in tumor cells producing 2HG: qHTS for the HT-1080-NT fibrosarcoma cell line. Potency, µM (doses to about 46.1 µM), inactives show at the top dose activity, negative = less viability, hits mostly cytotoxic. 1.6% of 360,000 active. HT-1080-NT fibrosarcoma viability, CellTiter-Glo ATP luminescence, 48 h;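 note: NT is the 2HG producing partner of a matched IDH1 knockdown line; 0% = DMSO-treated cells and -100% = media-only wells without cells; nearly all actives have a fitted effect of over 55% in size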
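HT-1080-NT; 750 cells/well; 5% FBS RPMI; 48 h compound, 37 degrees C; CellTiter-Glo luminescence; curve fitting and curve-class assignment.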
TDP1 cell noCPT = qHTS for Inhibitors of human tyrosyl-DNA phosphodiesterase 1 (TDP1): qHTS in cells in absence of CPT. 15% of 420,000 active. AID 686978, 2013. Potency, µM (top dose mostly 46.2 µM), without a hit: at the top dose activity change, negative = growth inhibition, most hits filed as inhibitors. DT40 Tdp1-/- hTDP1 cells, no CPT, ATP luminescence, 48 h; note: nearly all actives have a fitted effect of over 55% in size
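Compound effects on proliferation are scored in DT40 Tdp1-/-;hTDP1 cells in the absence of CPT. ATP levels (CellTiter-Glo luminescence) are recorded after a ≥48 hr, 37 °C incubation.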
DT40 TDP1 CPT = qHTS for Inhibitors of human tyrosyl-DNA phosphodiesterase 1 (TDP1): qHTS in cells in presence of CPT; chicken DT40 Tdp1-/-;hTDP1 cells + 20 nM CPT, ATP luminescence, 48 h; Potency, µM (titrated, usually from 46.2 µM), for the others: top-dose activity change, negative = growth inhibition, most hits filed as inhibitors; 12% of 420,000 active; note: nearly all actives have a fitted effect of over 55% in size
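Chicken DT40 Tdp1-/- cells complemented with human TDP1, 400 cells/well, exposed to compounds plus 20 nM camptothecin for at least 48 h at 37 C; viability read as ATP content by CellTiter-Glo luminescence.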
HT1080 IDH1KD tx = qHTS for induction of synthetic lethality in tumor cells producing 2HG: qHTS for the HT-1080-IDH1KD cell line. HT-1080 IDH1 knockdown viability, ATP luminescence, 48 h. Potency, µM (series often up to 46.1 µM), inactives show top-dose activity, negative = toxicity, hits mostly cytotoxic. 2% of 360,000 active;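 note: 0% = DMSO wells and -100% = cell-free medium wells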
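CellTiter-Glo luminescence after 48 h compound exposure at 37 degrees C of IDH1-knockdown HT-1080 cells in 5% FBS RPMI. %Activity scaled between DMSO wells and cell-free media wells, with curves fitted and assigned curve classes.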
KB-3-1 tox = qHTS assay for MDR1-selective chemotherapeutics: Primary screen using the parental adenocarcinoma cell KB-3-1; KB-3-1 viability, CellTiter-Glo ATP luminescence, 72 h; Potency, µM (titrated, usually from 46.1 µM), most hits filed as cytotoxic; 1.4% of 400,000 active; AID 1347075, 2019; note: nearly all actives have a fitted effect of over 60% in size
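Here the drug-naive KB-3-1 line serves as comparator for MDR sub-line selectivity; cells received compound titrations, 72 h at 37 °C, then CellTiter-Glo readout.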
KB-V1 cytotox = qHTS assay for MDR1-selective chemotherapeutics: Primary screen using the drug-selected MDR subline cells KB-V1 | 3.4% of 400,000 active | Potency, µM (titrated, usually from 46.1 µM), most hits filed as cytotoxic | KB-V1 MDR cells viability, CellTiter-Glo, 72 h; note: nearly all actives have a fitted effect of over 60% in size
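Luminescent ATP read-out (CellTiter-Glo, 10 min) measures survival of drug-selected KB-V1 MDR cells after 72 h, 37 degrees C compound exposure. Medium: phenol-red-free DMEM, 10% FBS. Values from fitted concentration-response curves.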
The depositor's hits bear a star; i = inactive; ? = inconclusive; nt = no result shown; ! = not active in a repeat; [ ] = another dose, or the depositor's remark. Sampled rows, rich in hits. Any-hit rate of the full collection: about 19%. Calls come from the whole dose curve; as a rule, active = well fitted curve in the direction sought with a large enough effect; inconclusive = small, poorly fitted or top-dose-only effect, or another doubt; inactive = no such curve, though single readings can be large; an effect the other way counts as inactive or inconclusive. Unless noted, % is set by controls: 0 for no effect and ±100 for the full control effect; potency is the fitted concentration of half-maximal effect.

SMILES	HT1080-NT tox	TDP1 cell noCPT	DT40 TDP1 CPT	HT1080 IDH1KD tx	KB-3-1 tox	KB-V1 cytotox
C[C@]12CC[C@H]3[C@@H](CCC4=CC(=O)CC[C@@]43O)[C@@H]1CCC2=O	5%	-3%	-21%	7%	i	i
C=CCn1c(O)c(N=Nc2c(C)n(C)n(-c3ccccc3)c2=O)c(=O)[nH]c1=S	-7%	9.2µM*	16µM*	-14%	?	3.3µM*
COCCO[C@H]1CCC2C3CC=C4C[C@@H](O)CC[C@]4(C)C3CC[C@@]21C (stereo not given in full)	14%	?	?	-1%	i	i
N#CC1=C(N)Oc2c(c(=O)oc3ccccc23)C1c1ccncc1 (stereo not given)	-2%	-1%	2%	-2%	i	i
CC(=O)c1cn(Cc2ccccc2F)c2ccccc12	-22%	4.6µM*	8.2µM*	-21%	?	i
CC(C)CN1CC2(CCN(C(=O)c3ccncc3)CC2)C1	nt	4%	-15%	nt	nt	nt
CN1C(=O)NC(=O)C(N=Nc2ccc(Cl)cc2)C1=O (stereo not given)	-3%	?	-8%	3%	i	i
CC(=O)OC1N=C(c2ccccc2Cl)c2cc(Br)ccc2NC1=O (stereo not given)	-3%	?	?	-5%	i	?
CC(C)(C)c1cc([N+](=O)[O-])cc(C(C)(C)C)c1O	?	5.2µM*	10µM*	?	12µM*	i
COc1cccc2c1C(=O)c1c(O)c3c(c(O)c1C2=O)C[C@@](O)(C(=O)CO)C[C@@H]3O[C@H]1C[C@H](N)[C@H](OC2CCCCO2)[C@H](C)O1 (stereo not given in full)	nt	?	0.28µM*	nt	?	?
CCOC(=O)c1ncn2c1CN(C)C(=O)c1cc(F)ccc1-2	0%	-19%	?	?	i	i
CN1CCN(C(=O)Cc2nc3ccccc3[nH]2)CC1	0%	-21%	4%	-1%	i	i
CN1CCC(O)(c2ccccc2)C(C(=O)c2ccccc2)C1 (stereo not given)	9%	18µM*	9.2µM*	13%	i	i
O=C1C=C2C=C[C@@H]3C[C@@]2(O1)[C@H]1CCCCN31	nt	7.5µM*	12µM*	nt	nt	nt
OC(c1ccccc1)(c1ccc(Cl)cc1)C1CN2CCC1CC2 (stereo not given)	?	18µM*	16µM*	16µM*	?	?
COc1nc(NC2CCCCC2)nc(NC(C)(C)C)n1	-3%	12µM*	?	1%	?	i
Cc1ccc2oc(=O)c(-c3nc4ccc(C)cc4[nH]3)cc2c1	nt	-29%	?	nt	i	i
COc1ccc(C(c2nnnn2-c2ccc(OC)cc2)N2CCC3(CC2)C(=O)NCN3c2ccccc2)cc1 (stereo not given)	?	?	?	?	i	?
COc1ccccc1NC(=O)c1cn(CCC#N)nc1-c1cccc(Cl)c1	3%	?	?	1%	i	i
COc1nc(C)nc(NC(=O)NS(=O)(=O)c2ccccc2Cl)n1	39%	-4%	-25%	4%	i	i
CCC(=NCCc1c[nH]c2ccccc12)c1c(O)n(-c2ccc(C)cc2)c(=O)[nH]c1=O	3%	?	?	-12%	i	21µM*
Cc1cccc(N2CCN(C(=O)CCNS(=O)(=O)c3ccc4c(c3)oc(=O)n4C)CC2)c1C	-27%	16µM*	?	0%	?	?
CN(C)c1ccc(/C=C/c2ccnc3c(O)cccc23)cc1	nt	10µM*	-98%	nt	?	i
Cc1ccccc1NC(=O)Cc1nc(COC(=O)c2cc([N+](=O)[O-])ccc2N)cs1	2%	?	-2%	6%	i	?
Nc1ncnc2c1ncn2[C@@H]1O[C@H](COP(=O)(O)OP(=O)(O)OP(=O)(O)O)[C@@H](O)[C@H]1O	?	-1%	0%	?	i	i
SMILES	HT1080-NT tox	TDP1 cell noCPT	DT40 TDP1 CPT	HT1080 IDH1KD tx	KB-3-1 tox	KB-V1 cytotox
O=C(CN1CCc2ccccc2C1)Nc1ccccc1N1CCCCCC1	-22%	?	?	?	?	?
C[n+]1c(-c2ccccc2)cc(-c2ccc(O)cc2)cc1-c1ccccc1	-22%	21µM*	18µM*	-13%	i	i
O=Nc1c(O)c2ccccc2c2ccccc12	6.5µM*	3.3µM*	1.8µM*	2.9µM*	4.6µM*	16µM*
O=C(Nc1ccc(Br)cc1)c1ccc(F)c(S(=O)(=O)N2CCCc3ccccc32)c1	nt	8.2µM*	12µM*	nt	nt	nt
O=C1NCCOC(=O)[C@H](Cc2ccc(F)cc2)CC/C=C/C[C@@H]1CC(=O)N(CCO)Cc1ccccc1	11%	?	16µM*	6%	i	i
Cc1ccc(/C=C2\C(=O)NC(=S)N(c3ccc(F)cc3)C2=O)o1	10%	15µM*	7.3µM*	0%	i	i
COc1ccc(OC)c(NC(=O)Cn2cc(C(=O)c3ccccc3F)c3ccccc32)c1	nt	23µM*	?	nt	?	i
COC(=O)c1ccc(N2CCN(C)CC2)c([N+](=O)[O-])c1	2%	0%	5%	12%	i	i
C[C@]12CCC3C(CC[C@H]4C[C@H](O)[C@H](O)C[C@]34C)C1CC[C@@H]2O (stereo not given in full)	-1%	?	21µM*	0%	i	?
CC[C@H](O)C(C[C@H](C)N(C)C)(c1ccccc1)c1ccccc1	nt	?	44µM*	nt	nt	nt

Compound activity from PubChem.
